Data from PubChem BioAssay AID686949 (The Scripps Research Institute Molecular Screening Center, 2013).
The campaign covered roughly 3,200 compounds. About 2,200 (69%) were called active. So high a share suggests a set chosen from earlier hits. These entries were drawn from the full list. A number with no mark means an inactive call.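 How the source made its calls: active means activation, as change over the incubation, above the mean of all tested compounds plus 3 SD (cut at about 13% in these data); inactive means the rest.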

target: Kallikrein-7 (Homo sapiens) (UniProt P49862); assay: activation of human kallikrein-7 proenzyme – biochemical, fluorescence intensity, triplicate, confirmation (AID 686949); conditions: purified proKLK7, EDANS-DABCYL substrate fluorescence; at 7 µM; hits give high values; scaled: vehicle 0, mature enzyme 100
Sequence (P49862 whole entry, looked up): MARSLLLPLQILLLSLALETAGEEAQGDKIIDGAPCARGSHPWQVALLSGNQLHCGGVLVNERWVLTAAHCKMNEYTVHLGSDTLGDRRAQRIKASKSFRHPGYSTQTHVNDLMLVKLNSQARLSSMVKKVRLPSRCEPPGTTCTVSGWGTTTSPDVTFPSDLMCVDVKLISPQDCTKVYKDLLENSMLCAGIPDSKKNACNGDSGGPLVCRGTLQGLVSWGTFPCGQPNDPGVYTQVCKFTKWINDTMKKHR

Row | SMILES | activation
1 | Cc1cc(=O)oc2c3c(cc(OCC(=O)N[C@H](C(=O)O)c4ccccc4)c12)OC(C)(C)CC3 | 34% (active)
2 | CN1c2ccccc2-c2nc3ccccc3n2C1c1ccco1 (centres undefined) | 7.38%
3 | NC(N)=Nc1nc(-c2ccccc2)c2cc(Cl)ccc2n1 | -1.67%
4 | CCN(CC)CCCC(C)n1c2nc(=O)[nH]c(=O)c-2nc2cc(Cl)ccc21 (centres undefined) | 75.6% (active)
5 | CCN(CC(=O)Nc1c(F)cccc1F)C(=O)c1ccc(-c2ccc(C(C)=O)cc2)o1 | -16.9%
6 | Cc1coc2c1c(C)cc1oc(=O)c(CC(=O)NCC(=O)N[C@H](C(=O)O)C(C)C)c(C)c12 | 38.2% (active)
7 | CC1CCCN(C(=O)c2cc(-c3ccco3)nc3ccccc23)C1 (centres undefined) | 36.6% (active)
8 | COC(=O)C1=NN(c2ccccc2)C2C(=O)N(c3ccccc3OC)C(=O)C12 (centres undefined) | 21.2% (active)
9 | CN(C(=O)COc1ccccc1)c1nnc(-c2ccncc2)s1 | 111% (active)
10 | CCN(CC)CCCNC(=O)c1cc2c(=O)[nH]c3ccc(C)cc3c2s1 | 1.54%
11 | CCN1CCN(C(=O)Cn2nc(C)n3c(cc4c(OC)cccc43)c2=O)CC1 | 21% (active)
12 | CCN1CCCC1CNC(=O)c1cc2cc(OC)c(OC)cc2[nH]1 (centres undefined) | 24.7% (active)
13 | CCOc1ccccc1C1C(C(=O)OC)=CN(C)C=C1C(=O)OC | -23.5%
14 | COCCN(CCOC)c1nc(N)c2c(N)nc3c(c2c1C#N)CC(=O)N3Cc1ccc(Cl)cc1 | -29.9%
15 | CNc1cncc(-c2cccc(C(=O)N3CCOCC3)c2)n1 | 38.8% (active)
16 | COc1cc2c(cc1OC)C(C(C)C)=NC(C)(C)C2 | 63.8% (active)
17 | CC(C)(C)C(=O)Nc1ccc(-c2cn3cccnc3n2)cc1 | 73.9% (active)
18 | CC(C)(C)Nc1c(-c2cccs2)nc2ccccn12 | -59.6%
19 | O=C(O)c1ccc2c3c(cccc13)C(=O)N(OS(=O)(=O)c1ccccc1)C2=O | 181% (active)
20 | O=C(O)c1cccnc1Sc1ncnc2sc3c(c12)CCC3 | 17.9% (active)
21 | CCOC(=O)NN1C(=O)c2ccccc2NC1c1cccc(O)c1 (centres undefined) | 19.6% (active)
22 | CCC(c1nnnn1Cc1ccco1)N(CCc1ccccc1)Cc1cc2ccc(OC)cc2[nH]c1=O (centres undefined) | -0.98%

Row | SMILES | activation
23 | COCc1cc(=O)oc2cc(NS(=O)(=O)c3ccc(C)cc3)ccc12 | 72.3% (active)
24 | CC1(C)Oc2ccc3ccc(=O)oc3c2/C(=N/O)C1=O | 89.9% (active)
25 | Oc1ccc2ccc3cccc[n+]3c2c1 | 34.6% (active)
26 | Cc1cc(=O)oc2c3c(cc(OCC(=O)NCCC(=O)N[C@@H](C)C(=O)O)c12)OC(C)(C)CC3 | 58.2% (active)
27 | Cc1cc2cc3n(c2nn1)N=C(Cl)CC3 | 33.3% (active)
28 | Cc1ccc2nc3c(cc(C(=O)NCCc4ccccc4)c(=N)n3CC3CCCO3)c(=O)n2c1 (centres undefined) | -15.4%
29 | CCc1nc(Nc2ccc(NC(C)=O)cc2)c2oc3ccccc3c2n1 | 69.9% (active)
30 | C/C(=C\c1ccccc1)C1NC(=O)c2c(sc3c2CCCC3)N1 (centres undefined) | 22.4% (active)
31 | Cc1ccc(C2Nc3ccccc3C(=O)N2CCN2CCNC2=O)cc1 (centres undefined) | 16.7% (active)
32 | C[C@@H]1C(c2ccc(F)cc2)=NN(c2ccc(Br)cc2)[C@H]1C(=O)N1CCOC1=O | 27.9% (active)
33 | COc1ccc2oc(=O)c(C(=O)N3CCCC3)cc2c1 | 23.8% (active)
34 | CCOc1ccc(N2C(=O)CC(N(O)c3ccccc3)C2=O)cc1 (centres undefined) | 166% (active)
35 | CCCCCC(=O)Nc1ccc(-c2cn3cccnc3n2)cc1 | 24.5% (active)
36 | CN(C)CCN1CCN(c2cc(-c3cccc(Cl)c3)nc3ccnn23)CC1 | 0.23%
37 | COc1ccc(CCNC(=O)Nc2ccc3c(c2)c(=O)n(C)n3C)cc1OC | 24.5% (active)
38 | CN(C)CCCn1c(N)c(C#N)c2nc(C#N)c(C#N)nc21 | 38% (active)
39 | CN(C)C(=O)c1coc2nc3ccccc3nc12 | 104% (active)
40 | CCOC(=O)c1[nH]c2ccc(OC)cc2c1NC(=O)CCN1CCN(Cc2ccccc2)CC1 | 1.17%
41 | COc1cccc2sc3cc(NCC[C@@H]4CCCN4C)ccc3c(=O)c12 | 46.9% (active)
42 | CC1(C)CC(=O)c2cc(OCC(=O)NCC3CCCO3)ccc2O1 (centres undefined) | 48.1% (active)
43 | Clc1ccc(-c2cccc3nccn23)cc1 | 8.31%
44 | CNC(=O)COC(=O)c1cc(-c2ccc(OC)cc2)nc2ccccc12 | 88.7% (active)

Row | SMILES | activation
45 | CC(=O)Nc1nc(C)c(-c2csc(Nc3ccc(S(N)(=O)=O)cc3)n2)s1 | 17.4% (active)
46 | CC(=O)Oc1ccc2c(C)c(CC(C)O)c(=O)oc2c1 (centres undefined) | 72.5% (active)
47 | CCS(=O)(=O)Nc1cc(C(=O)OC)ccc1C(=O)OC | 10%
48 | O=C1NC(c2cccc(Cl)c2)Nc2ccccc21 (centres undefined) | 20.5% (active)
49 | Cn1cccc1/C=N/NC(=O)CNc1cccc2ccccc12 | 2.27%
50 | O=C(Oc1c(-c2ccco2)oc2ccccc2c1=O)c1cccnc1 | 22.3% (active)
51 | CCCCN(CCCC)CC(O)Cn1c2ccccc2c(=O)c2ccccc21 (centres undefined) | 13.8% (active)
52 | COC(=O)c1c(C)c(C)nc(N)c1C#N | 71.3% (active)
53 | Cc1cccn2c(=O)c3cc(C(=O)NCCN4CCOCC4)c(=N)n(Cc4cccnc4)c3nc12 | 17.1% (active)
54 | CC(OC(=O)c1ccccc1NCCO)C(=O)Nc1ccnn1C(C)C (centres undefined) | 26.1% (active)
55 | CC1(C)CN(c2ccc(-c3ccnc4ncnn34)cc2)C1=O | 68.6% (active)
56 | N#Cc1nc(-c2cccc3ccccc23)oc1N | 70.2% (active)
57 | COc1ccc2c(c1)CCc1cn3ncc(C#N)c3nc1-2 | -106%
58 | COc1ccc(CNC(=O)COC(=O)C2=Cc3ccccc3OC2)cc1 | 9.73%
59 | COc1nc(N=C(N)N)nc2c(C)cccc12 | 23.8% (active)
60 | CN(C)Cc1c(O)ccc2c(=O)c(-c3ccccc3Cl)coc12 | 70.2% (active)
61 | Cc1nc2ccc(N)nc2nc1C | 49.6% (active)
62 | O=c1oc2c(CN3CCCCC3)c(O)ccc2c2c1CCCCC2 | 74.6% (active)
63 | Cc1ccc(-c2nn(-c3ccccc3)cc2/C=C/C(=O)Nc2cccc(S(N)(=O)=O)c2)cc1 | 263% (active)
64 | COc1ccc(-c2cc(C(=O)n3cnc4ccccc43)c3ccccc3n2)cc1 | 56.7% (active)
